# ALOX12 inh: inhibitors of human 12S-lipoxygenase ALOX12; P18054; purified 12hLO, xylenol orange hydroperoxide absorbance; Potency, µM (highest dose often 108 µM), inactives show at the top dose activity change, negative = inhibition, usual class: inhibitors; 580,000 compounds, 1.1% hits; AID 1671190; note: % is set by controls: 0 for no effect and ±100 for the full control effect
# Target sequence (P18054 whole entry, looked up): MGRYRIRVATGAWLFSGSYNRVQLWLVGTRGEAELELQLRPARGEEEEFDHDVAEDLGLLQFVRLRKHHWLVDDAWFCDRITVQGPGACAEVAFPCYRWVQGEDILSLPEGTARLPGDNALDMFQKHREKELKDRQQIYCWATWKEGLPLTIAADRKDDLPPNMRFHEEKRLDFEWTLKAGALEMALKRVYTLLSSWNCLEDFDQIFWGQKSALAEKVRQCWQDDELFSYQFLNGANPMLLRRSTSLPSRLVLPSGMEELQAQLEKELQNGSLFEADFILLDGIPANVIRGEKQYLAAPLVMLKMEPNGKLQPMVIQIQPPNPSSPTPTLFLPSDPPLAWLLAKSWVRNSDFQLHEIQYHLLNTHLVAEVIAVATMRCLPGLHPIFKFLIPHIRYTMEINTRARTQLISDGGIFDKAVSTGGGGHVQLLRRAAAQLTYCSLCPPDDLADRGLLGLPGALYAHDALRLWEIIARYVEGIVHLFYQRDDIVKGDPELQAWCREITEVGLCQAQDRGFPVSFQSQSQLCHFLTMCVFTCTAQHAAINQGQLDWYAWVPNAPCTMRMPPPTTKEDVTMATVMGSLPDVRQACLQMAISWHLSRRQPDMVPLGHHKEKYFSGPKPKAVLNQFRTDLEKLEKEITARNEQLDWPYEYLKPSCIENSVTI
#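 Hydroperoxide product was detected by ferrous iron/xylenol orange as the 573 to 405 nm absorbance ratio. Arachidonic acid at 40 uM (final) was turned over for 30 min at room temperature by 150 nM human 12hLO, pH 7.0 Hepes buffer, after 15 min compound preincubation.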
# SW480 rerep: DNA re-replication induction in SW480 cells. SW480 DNA re-replication, Hoechst DNA content imaging, 48 h. Potency, µM (series often up to 46.1 µM), without a hit: top-dose re-replication activation, usual class: activators. 340,000 compounds, 1.8% hits. AID 624297; note: % of control where 0% means no effect; nearly all actives have a fitted effect of over 55% in size
#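 Image-based DNA-content assay: after two days of treatment, nuclei were labelled with the DNA dye Hoechst and imaged, and hits were compounds raising the count of nuclei showing high fluorescence intensity.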
# KB-V1 MDR tox: KB-V1 MDR subline cytotoxicity; KB-V1 MDR cells viability, CellTiter-Glo, 72 h; Potency, µM (series often up to 46.1 µM), actives largely listed as cytotoxic; 400,000 compounds, 3.4% hits; note: % is set by controls: 0 for no effect and ±100 for the full control effect; nearly all actives have a fitted effect of over 60% in size
#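 Potencies derive from concentration-effect curves fitted to normalized luminescence (CellTiter-Glo) of KB-V1 cells treated for 72 h at 37 degrees C in phenol-red-free DMEM containing 10% FBS.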
# PINK1 modulator: modulators of PINK1 expression | 410,000 compounds, 0.2% hits | AID 624263 | Potency, µM (series often up to 76.6 µM), without a hit: top-dose activation (PINK1 increase), usual class: activators | PINK1 immunofluorescence, high-content cytometry, 24 h; active = well fitted activation curve with a large enough effect; inconclusive = small, poorly fitted or top-dose-only effect; cell line not stated here; note: % of control where 0% means no effect; nearly all actives have a fitted effect of over 65% in size
#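 Decision-based qHTS: stable cells, 24 h exposure to five compound concentrations, CCCP as control. Fixed cells stained for PINK1 plus nuclear, mitochondrial and cell markers, cytometer read.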
# MCF10A rereplic: inducers of DNA re-replication in MCF 10A breast cells. MCF 10A DNA re-replication, Hoechst nuclear intensity, 48 h. Potency, µM (series often up to 46.1 µM), for the others: at the top dose activity, positive = re-replication, most hits filed as activators. 350,000 compounds, 2.9% hits; note: % of control where 0% means no effect; nearly all actives have a fitted effect of over 50% in size
# KB-3-1 tox: kills parental KB-3-1 adenocarcinoma cells | KB-3-1 viability, CellTiter-Glo ATP luminescence, 72 h | Potency, µM (titrated, usually from 46.1 µM), hits mostly cytotoxic | 400,000 compounds, 1.4% hits | AID 1347075; note: % is set by controls: 0 for no effect and ±100 for the full control effect; nearly all actives have a fitted effect of over 60% in size
#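 Using CellTiter-Glo luminescence, growth of non-resistant KB-3-1 adenocarcinoma cells is assessed 72 h after pin-tool compound addition at 37 °C. Normalized responses across the concentration series yield fitted curves.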
# An asterisk follows results filed as active; i = inactive; ? = inconclusive; . = no result given; ! = not active in a repeat; [ ] = remark or other dose. Most compounds without a hit are left out; they make up all but 5.8% or so of the library. Unless noted, calls come from the whole dose curve; as a rule, active = well fitted curve in the direction sought with a large enough effect; inconclusive = small, poorly fitted or top-dose-only effect, or another doubt; inactive = no such curve, though single readings can be large; an effect the other way counts as inactive or inconclusive. Potency is the fitted concentration of half-maximal effect.
SMILES,ALOX12 inh,SW480 rerep,KB-V1 MDR tox,PINK1 modulator,MCF10A rereplic,KB-3-1 tox
CC/C=C\CCCCO,24.8%[176 µM],.,.,.,.,.
Cc1cc(=O)oc(C)c1C(=O)OC(C(=O)c1ccccc1)c1ccccc1 (stereo unspecified),6.3%,3.7%,23.1µM*,1.7%,?,i
Cc1ccccc1C(=O)NC1CCN(Cc2nnnn2Cc2ccc(F)cc2)CC1,0.0%,-6.1%,20.6µM*,6.2%[38.3 µM],1.6%,i
CO[C@H]1CN(C)C(=O)c2cc(NS(=O)(=O)c3ccccc3)ccc2OC[C@@H](C)N(Cc2ccccn2)C[C@@H]1C,1.1%,.,i,.,.,i
CN(C)S(=O)(=O)c1ccc(C(=O)NCCN2C(=O)S/C(=C\c3cccnc3)C2=O)cc1,-4.5%,-8.0%,i,1.7%,-5.8%,i
COC(CN1CCc2c(C)nc3c(C#N)cnn3c21)OC,1.8%,6.2%,i,7.8%,10.8%,i
CC(C)(C)c1ccc(C(=O)OCCN2CCCCC2)cc1,4.8%,-15.0%,i,10.3%,-3.1%,i
NC(=O)C1CCN(CC(=O)Nc2ccc(Br)cc2)CC1,17.8%,.,.,.,.,.
FC(F)(F)c1cccc(-c2csc(-c3cnccn3)n2)c1,34.1%,.,.,.,.,.
O=C(Nc1nccs1)c1ccc(Br)cc1,27.0%,14.6µM*,i,5.7%,-2.4%,i
CC1CCCCN1C(=O)COC(=O)CSc1ccc(C(N)=O)cc1[N+](=O)[O-] (stereo unspecified),3.3%,6.51µM*,i,0.0%,?,i
COc1cc2c(cc1NC(=O)CSc1ccc(C)cc1)oc1ccccc12,-3.5%,20.8%,i,2.0%[38.3 µM],?,i
Cc1ccccc1-n1cnc2cc(NCc3cccs3)ccc21,0.0%,18.4µM*,i,0.7%,?,?
CCOC(=O)N1CCN(c2c(N3CCN(c4ccc(F)cc4)CC3)c(=O)c2=O)CC1,7.6%,-12.4%,i,-0.4%,-0.8%,i
CN(C)S(=O)(=O)c1ccc(NC(=S)NC(=O)C2CCC2)cc1,?,-8.1%,i,-0.2%,14.2%,i
C=CCc1ccccc1OCC(O)CN1CCN(c2ccc(C)cc2)CC1 (stereo unspecified),0.562µM*,-1.9%,i,?,6.2%,i
CN(c1ccccc1)S(=O)(=O)c1ccc(Cl)c(C(=O)Nc2nc3ccccc3[nH]2)c1,4.5%,15.9%,?,-1.3%,?,?
Nc1ccc(N=Nc2ccccc2)c(N)n1,?,-25.1%,?,-0.9%,5.0%,i
Cc1ccc(-c2nc(C(=O)NCc3ccc(Cl)cc3)c3n2CCCCC3)cc1,?,.,13µM*,2.6%,.,?
CCOC(=O)C1CCN(C(c2cccnc2)c2c(NC(=O)c3ccco3)sc(C)c2C)CC1 (stereo unspecified),-6.1%,?,2.91µM*,10.6%,?,3.26µM*
C=CCn1c(SCC(C)=O)nc2scc(-c3ccc(C)o3)c2c1=O,-8.1%,-5.2%,i,0.1%,?,i
CC(=O)Nc1cccc(NC(=O)c2ccco2)c1,-19.0%,-11.9%,i,.,10.0%,i
CC(C)CC(N)c1csc(NC(=O)Nc2ccccc2C(C)(C)C)n1 (stereo unspecified),2.7%,.,23.1µM*,0.2%,.,?
NC(=S)N(c1ccccc1)c1ccccc1,-8.3%,1.6%,i,-0.9%,0.3%,i
COc1ccc(-c2cc(C(F)(F)F)nc(N3CCCCCC3)n2)cc1,0.0%,2.0%,i,?,23.1µM*,i
COc1ccc(/C=C(/C#N)c2nc(-c3cc4ccccc4oc3=O)cs2)cc1,-16.4%,.,i,0.8%,.,i
COC(=O)C1=C(C)N(C)C(=O)NC1c1ccccc1OC(F)F (stereo unspecified),39.7%,.,.,.,.,.
O=C1N/C(=N\N=C\c2cccs2)SC1Cc1ccc(Cl)cc1Cl (stereo unspecified),5.8%,-82.3%,?,?,20.7%,7.31µM*
